Measurements taken from the supplement of paper PMC11732987, “Enantioselective OTUD7B fragment discovery through chemoproteomics screening and high-throughput optimisation” (Communications Chemistry, 2025).

How the values were obtained:
Experiment in all cases: log2 ratio of Biotin-Ahx-Ub-VS probe labelling (fragment/DMSO); higher = less target engagement (more negative = stronger competition), active = hit call of the paper (q ≤ 0.05, log2 ratio ≤ -1)
Settings in all cases: compound concentration: 200 uM; treatment time: 3 h
USP34 = USP34 (UniProt Q70CQ2)
USP34, sequence (Q70CQ2 whole entry, the tested form may be a part): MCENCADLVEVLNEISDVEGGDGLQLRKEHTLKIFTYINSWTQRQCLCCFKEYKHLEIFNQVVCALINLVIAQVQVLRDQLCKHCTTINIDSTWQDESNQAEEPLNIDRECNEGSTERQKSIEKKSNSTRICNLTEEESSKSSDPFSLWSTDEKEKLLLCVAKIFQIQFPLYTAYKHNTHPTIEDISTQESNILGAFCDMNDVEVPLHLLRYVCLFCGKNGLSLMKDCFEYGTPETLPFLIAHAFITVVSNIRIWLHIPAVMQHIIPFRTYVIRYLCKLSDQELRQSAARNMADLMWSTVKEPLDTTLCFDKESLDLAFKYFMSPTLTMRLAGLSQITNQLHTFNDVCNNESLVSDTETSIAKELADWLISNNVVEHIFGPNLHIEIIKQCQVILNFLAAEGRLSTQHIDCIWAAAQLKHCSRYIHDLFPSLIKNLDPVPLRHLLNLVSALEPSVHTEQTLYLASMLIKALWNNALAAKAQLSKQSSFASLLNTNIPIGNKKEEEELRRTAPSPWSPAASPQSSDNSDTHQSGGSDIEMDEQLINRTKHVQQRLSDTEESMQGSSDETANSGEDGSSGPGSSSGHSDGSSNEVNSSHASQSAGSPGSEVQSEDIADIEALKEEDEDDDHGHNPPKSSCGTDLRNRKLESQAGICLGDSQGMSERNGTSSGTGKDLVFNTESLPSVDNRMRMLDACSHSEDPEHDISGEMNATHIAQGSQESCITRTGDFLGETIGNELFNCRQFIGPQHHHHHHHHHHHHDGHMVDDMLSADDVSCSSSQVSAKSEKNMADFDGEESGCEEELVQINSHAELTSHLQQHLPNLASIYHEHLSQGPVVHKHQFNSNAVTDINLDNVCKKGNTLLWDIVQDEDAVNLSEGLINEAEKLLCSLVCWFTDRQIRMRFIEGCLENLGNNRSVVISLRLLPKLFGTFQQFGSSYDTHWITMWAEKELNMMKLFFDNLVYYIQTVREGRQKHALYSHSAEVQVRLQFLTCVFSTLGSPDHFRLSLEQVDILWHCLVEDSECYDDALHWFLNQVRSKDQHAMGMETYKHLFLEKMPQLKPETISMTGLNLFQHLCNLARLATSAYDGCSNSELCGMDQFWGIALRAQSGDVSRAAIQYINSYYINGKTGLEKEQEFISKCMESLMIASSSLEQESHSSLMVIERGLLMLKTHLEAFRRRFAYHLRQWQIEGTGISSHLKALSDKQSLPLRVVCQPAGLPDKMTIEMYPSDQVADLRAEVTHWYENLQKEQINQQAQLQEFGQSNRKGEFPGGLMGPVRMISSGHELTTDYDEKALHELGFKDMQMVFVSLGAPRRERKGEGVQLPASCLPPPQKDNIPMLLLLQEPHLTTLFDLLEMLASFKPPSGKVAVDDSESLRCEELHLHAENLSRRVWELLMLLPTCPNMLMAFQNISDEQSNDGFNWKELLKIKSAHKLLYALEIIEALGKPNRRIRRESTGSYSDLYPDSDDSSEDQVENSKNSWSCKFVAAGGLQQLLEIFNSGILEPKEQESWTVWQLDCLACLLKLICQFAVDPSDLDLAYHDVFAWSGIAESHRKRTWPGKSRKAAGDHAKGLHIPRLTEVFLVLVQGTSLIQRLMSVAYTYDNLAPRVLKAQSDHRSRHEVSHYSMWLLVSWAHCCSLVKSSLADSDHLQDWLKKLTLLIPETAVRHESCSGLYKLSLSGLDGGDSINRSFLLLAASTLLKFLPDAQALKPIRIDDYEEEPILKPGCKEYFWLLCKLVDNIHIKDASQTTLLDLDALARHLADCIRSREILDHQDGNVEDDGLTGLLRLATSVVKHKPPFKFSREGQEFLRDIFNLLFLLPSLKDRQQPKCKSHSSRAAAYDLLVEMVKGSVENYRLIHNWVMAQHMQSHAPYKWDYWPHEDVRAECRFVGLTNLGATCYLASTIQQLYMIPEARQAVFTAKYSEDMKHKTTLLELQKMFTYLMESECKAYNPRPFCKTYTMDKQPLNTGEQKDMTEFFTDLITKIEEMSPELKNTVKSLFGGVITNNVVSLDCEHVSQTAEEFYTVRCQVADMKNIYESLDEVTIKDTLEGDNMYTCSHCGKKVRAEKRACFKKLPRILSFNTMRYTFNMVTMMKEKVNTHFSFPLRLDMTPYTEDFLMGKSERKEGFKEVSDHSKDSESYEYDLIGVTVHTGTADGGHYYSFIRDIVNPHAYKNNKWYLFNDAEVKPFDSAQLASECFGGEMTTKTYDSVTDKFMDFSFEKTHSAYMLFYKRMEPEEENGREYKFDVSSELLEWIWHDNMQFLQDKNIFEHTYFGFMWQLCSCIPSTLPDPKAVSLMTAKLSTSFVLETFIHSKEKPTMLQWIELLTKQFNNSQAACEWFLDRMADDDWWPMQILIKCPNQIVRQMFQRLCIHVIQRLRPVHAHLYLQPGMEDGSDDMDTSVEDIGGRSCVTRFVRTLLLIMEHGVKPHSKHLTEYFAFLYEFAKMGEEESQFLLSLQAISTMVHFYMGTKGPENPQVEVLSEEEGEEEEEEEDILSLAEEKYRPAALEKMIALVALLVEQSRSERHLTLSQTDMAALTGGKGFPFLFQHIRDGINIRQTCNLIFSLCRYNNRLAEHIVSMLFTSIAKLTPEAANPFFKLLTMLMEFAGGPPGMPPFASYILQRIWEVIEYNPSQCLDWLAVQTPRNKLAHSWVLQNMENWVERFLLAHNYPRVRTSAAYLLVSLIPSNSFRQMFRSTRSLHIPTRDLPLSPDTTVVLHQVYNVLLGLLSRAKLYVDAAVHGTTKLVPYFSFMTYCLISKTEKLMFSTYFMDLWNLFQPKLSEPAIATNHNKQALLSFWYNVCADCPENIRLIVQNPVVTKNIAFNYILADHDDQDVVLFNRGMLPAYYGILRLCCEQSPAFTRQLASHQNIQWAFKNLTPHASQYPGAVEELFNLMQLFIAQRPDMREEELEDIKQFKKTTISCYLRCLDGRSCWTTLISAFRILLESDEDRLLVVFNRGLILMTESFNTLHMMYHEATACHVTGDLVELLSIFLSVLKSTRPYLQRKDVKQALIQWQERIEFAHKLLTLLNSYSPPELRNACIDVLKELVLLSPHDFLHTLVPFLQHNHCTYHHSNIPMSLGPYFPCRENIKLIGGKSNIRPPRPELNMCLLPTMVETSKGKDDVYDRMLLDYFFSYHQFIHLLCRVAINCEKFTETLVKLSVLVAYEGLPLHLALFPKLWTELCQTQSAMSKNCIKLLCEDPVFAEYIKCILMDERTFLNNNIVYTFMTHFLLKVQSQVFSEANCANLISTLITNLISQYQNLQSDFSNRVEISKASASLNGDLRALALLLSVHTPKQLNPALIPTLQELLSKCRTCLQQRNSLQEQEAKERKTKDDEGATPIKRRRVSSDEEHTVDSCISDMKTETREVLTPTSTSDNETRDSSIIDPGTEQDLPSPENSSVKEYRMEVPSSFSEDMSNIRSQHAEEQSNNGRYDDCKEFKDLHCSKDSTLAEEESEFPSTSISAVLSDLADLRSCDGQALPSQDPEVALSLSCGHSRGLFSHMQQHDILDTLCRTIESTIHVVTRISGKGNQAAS
How it was run: (§1)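 Average log2 ratios of fragment over vehicle were obtained by unpaired t-test from global-median-normalised Spectronaut label-free quantities. Proteins with ≥2 unique peptides were included. HEK293T lysate (495 µg per sample) was treated in triplicate with fragment at 200 µM or vehicle for 3 h, then with Biotin-Ahx-Ub-VS at 0.5 µM final for 1 h, and labelled DUBs were NeutrAvidin-enriched and run by diaPASEF LC-MS/MS.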

USP36 = target: T1, USP36 (UniProt Q9P275)
T1 sequence (whole entry): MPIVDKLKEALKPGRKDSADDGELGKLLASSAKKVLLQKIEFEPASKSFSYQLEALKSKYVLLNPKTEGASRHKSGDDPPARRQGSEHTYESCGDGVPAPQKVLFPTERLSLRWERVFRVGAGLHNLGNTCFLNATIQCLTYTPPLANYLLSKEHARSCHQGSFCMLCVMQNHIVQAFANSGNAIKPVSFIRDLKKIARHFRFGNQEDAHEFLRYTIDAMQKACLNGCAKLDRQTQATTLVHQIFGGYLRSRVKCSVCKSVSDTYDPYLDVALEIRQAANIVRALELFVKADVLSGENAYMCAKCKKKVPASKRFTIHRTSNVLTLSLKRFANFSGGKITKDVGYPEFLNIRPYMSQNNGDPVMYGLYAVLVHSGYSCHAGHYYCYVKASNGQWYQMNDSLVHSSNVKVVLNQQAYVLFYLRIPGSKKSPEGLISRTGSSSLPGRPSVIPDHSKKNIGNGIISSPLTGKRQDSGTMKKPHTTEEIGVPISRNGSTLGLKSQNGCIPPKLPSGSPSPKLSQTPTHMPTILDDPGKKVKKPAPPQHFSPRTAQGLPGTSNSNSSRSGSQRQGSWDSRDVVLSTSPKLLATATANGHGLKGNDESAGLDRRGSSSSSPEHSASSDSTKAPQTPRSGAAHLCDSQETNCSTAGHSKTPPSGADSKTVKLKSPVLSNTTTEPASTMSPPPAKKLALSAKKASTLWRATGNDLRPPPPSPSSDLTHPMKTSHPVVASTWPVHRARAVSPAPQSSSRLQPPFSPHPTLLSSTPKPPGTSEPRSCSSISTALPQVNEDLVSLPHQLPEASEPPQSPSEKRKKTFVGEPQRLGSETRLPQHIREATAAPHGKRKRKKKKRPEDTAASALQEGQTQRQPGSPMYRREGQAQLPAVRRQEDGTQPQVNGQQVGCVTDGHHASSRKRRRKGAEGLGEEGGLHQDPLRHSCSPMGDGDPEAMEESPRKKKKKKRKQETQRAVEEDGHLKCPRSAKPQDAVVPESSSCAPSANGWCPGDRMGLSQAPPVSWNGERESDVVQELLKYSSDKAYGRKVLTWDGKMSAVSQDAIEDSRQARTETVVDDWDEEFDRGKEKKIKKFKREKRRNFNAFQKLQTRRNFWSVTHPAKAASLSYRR
How it was run: as §1

USP38 = target: T2, USP38 (UniProt Q8NB14)
T2 sequence (whole entry): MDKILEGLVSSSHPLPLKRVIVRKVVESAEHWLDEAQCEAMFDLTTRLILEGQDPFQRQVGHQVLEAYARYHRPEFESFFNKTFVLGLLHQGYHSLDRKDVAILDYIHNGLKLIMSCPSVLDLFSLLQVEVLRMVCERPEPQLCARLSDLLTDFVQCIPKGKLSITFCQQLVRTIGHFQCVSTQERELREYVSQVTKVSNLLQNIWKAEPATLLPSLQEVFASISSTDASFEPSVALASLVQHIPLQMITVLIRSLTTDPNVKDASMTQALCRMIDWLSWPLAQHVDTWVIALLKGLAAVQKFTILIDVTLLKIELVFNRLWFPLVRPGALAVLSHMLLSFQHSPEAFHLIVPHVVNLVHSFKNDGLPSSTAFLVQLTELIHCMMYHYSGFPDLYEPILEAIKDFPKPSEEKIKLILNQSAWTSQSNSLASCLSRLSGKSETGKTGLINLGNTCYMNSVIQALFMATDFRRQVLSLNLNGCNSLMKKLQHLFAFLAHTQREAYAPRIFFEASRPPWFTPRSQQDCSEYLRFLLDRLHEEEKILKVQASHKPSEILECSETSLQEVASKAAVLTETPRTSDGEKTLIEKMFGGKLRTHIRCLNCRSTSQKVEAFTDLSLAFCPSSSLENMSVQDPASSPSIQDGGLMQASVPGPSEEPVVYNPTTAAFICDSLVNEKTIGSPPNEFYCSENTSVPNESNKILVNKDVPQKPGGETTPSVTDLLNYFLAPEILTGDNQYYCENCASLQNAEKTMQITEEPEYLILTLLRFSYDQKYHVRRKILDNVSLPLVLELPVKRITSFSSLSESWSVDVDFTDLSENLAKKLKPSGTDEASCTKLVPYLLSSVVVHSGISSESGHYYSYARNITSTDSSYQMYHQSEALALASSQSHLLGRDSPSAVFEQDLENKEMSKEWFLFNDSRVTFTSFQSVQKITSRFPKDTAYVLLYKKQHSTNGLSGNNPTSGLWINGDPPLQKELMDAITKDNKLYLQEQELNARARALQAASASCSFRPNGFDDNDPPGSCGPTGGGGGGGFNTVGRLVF
How it was run: as §1

USP39 = target: T3, USP39 (UniProt Q53GS9)
T3 sequence (whole entry): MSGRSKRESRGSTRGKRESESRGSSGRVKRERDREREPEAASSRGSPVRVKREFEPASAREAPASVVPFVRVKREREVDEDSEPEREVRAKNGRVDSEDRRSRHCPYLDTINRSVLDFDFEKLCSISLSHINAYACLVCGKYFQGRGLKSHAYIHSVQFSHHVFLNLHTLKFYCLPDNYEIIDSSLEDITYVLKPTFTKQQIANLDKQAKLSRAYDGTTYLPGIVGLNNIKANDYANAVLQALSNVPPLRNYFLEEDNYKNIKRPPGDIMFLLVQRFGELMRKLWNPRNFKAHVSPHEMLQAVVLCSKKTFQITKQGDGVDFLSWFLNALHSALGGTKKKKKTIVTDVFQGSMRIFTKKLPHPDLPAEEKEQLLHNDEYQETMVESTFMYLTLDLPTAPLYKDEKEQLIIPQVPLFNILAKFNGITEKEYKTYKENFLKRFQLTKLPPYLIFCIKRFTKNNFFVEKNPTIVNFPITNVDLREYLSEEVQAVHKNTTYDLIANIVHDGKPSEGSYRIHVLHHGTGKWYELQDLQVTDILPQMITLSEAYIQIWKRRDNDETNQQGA
How it was run: as §1

USP4 = target: T4, USP4 (UniProt Q13107)
T4 sequence (whole entry): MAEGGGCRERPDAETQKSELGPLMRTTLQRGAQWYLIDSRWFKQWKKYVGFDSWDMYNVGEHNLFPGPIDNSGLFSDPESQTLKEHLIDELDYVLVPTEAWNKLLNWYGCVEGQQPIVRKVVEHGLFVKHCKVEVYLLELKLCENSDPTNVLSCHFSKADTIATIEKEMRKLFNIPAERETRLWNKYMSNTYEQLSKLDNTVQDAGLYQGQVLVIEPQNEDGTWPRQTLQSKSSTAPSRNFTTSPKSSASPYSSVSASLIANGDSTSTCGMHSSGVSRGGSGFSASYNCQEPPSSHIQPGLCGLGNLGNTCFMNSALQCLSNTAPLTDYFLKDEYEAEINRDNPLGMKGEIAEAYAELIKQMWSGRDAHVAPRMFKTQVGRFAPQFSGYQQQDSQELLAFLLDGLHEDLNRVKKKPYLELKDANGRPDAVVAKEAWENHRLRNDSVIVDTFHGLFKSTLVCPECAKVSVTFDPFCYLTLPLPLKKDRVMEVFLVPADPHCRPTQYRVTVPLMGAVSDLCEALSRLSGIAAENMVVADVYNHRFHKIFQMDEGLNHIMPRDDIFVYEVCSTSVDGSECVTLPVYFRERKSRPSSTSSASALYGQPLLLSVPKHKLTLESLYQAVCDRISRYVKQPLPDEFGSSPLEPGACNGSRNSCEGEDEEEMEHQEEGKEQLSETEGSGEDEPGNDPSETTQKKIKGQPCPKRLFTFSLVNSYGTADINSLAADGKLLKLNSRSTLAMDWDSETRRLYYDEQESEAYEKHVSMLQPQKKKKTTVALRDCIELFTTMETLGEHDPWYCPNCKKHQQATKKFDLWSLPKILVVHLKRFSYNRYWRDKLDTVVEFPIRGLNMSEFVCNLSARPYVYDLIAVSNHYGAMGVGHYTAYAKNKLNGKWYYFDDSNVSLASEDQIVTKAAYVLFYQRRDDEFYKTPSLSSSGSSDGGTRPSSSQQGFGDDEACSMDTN
How it was run: as §1

Measured: log2 ratio of Biotin-Ahx-Ub-VS probe labelling

Cl.O=C(CCl)NCc1ccnc(Oc2ccccc2F)c1
inactive: USP34 -0.267 | USP36 0.0203 | USP38 -0.00457 | USP39 0.295 | USP4 -0.0201
